Experimental findings from PubChem BioAssay (EPA / NIEHS) are described below.

The target in test [1] is Retinoic acid receptor alpha (Homo sapiens) (UniProt P10276). Briefly: ATG_DR5_RAR_CIS: Attagene CIS-FACTORIAL HepG2 Assay for human Retinoic Acid Receptor Alpha (RARE), DR5 submotif (AID 2282934; active = hit-call score of the fitted dose curve at least 0.9, where 1 is the maximum; inactive = score below 0.9). The following applies: HepG2 Attagene cis-factorial RARE DR5 reporter, mRNA; actives raise or lower the signal. The gist of the method:
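HepG2 cells transiently transfected with multiplexed reporter units under cis (DR5 RARE) promoters, so endogenous transcription factor activity is measured. After 24 h compound exposure, reporter mRNA is quantified by RT-PCR with fluorescent labelling and capillary electrophoresis; bidirectional fitting versus DMSO.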

Test [2] concerns the target Nuclear receptor subfamily 1 group I member 3 (Homo sapiens) (UniProt Q14994). The test is described as follows: ATG_CAR_TRANS: Attagene TRANS-FACTORIAL HepG2 Assay for human Constitutive Androstane Receptor (CAR) (AID 2282969).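 Note: activators raise reporter mRNA above DMSO so AC50 marks induction.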 As to conditions: HepG2 Attagene TRANS-FACTORIAL CAR reporter. The gist of the method: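 Steps: transient transfection of HepG2 with multiple GAL4-UAS reporter units; 24 h compound incubation; RNA isolation, RT-PCR, 6-FAM primer extension, HpaI digest; capillary electrophoresis. Gain-of-signal relative to DMSO negative control.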

Test [3] concerns the target Glucocorticoid receptor (Homo sapiens) (UniProt P04150). Briefly: ATG_GR_TRANS: Attagene TRANS-FACTORIAL HepG2 Assay for human Glucocorticoid Receptor (GR) (AID 2282978).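 Note: activators score as hits since higher reporter transcript over DMSO is fitted.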 The following applies: HepG2 Attagene TRANS GR reporter, mRNA transcription. The gist of the method: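 In this trans-factorial format, exogenous NR-GAL4 chimeric proteins in transfected HepG2 cells regulate GAL4-UAS reporter transcription. After 24 h treatment, reporter mRNA induction relative to DMSO is read by RT-PCR and capillary electrophoresis.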

A short description of test [4]: ATG_NF_kB_CIS: Attagene CIS-FACTORIAL HepG2 Assay for human Nuclear Factor Kappa B (NF-kB) (AID 2282991; active = hit-call score of the fitted dose curve at least 0.9, where 1 is the maximum; inactive = score below 0.9). As to conditions: HepG2 Attagene cis-factorial NF-kB reporter mRNA; actives raise or lower the signal. The gist of the method: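 Endogenous transcription factor activity in HepG2 was captured via cis-regulated reporter constructs; after 24 h dosing, reporter mRNA was reverse-transcribed, amplified, fluorescently labelled and sized by capillary electrophoresis, with activity fitted bidirectionally relative to DMSO.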

Test [5] deals with human RAR-related Orphan Receptor gamma (RORg), RORC (gene 6097) (UniProt P51449). The test is described as follows: ATG_RORg_TRANS: Attagene TRANS-FACTORIAL HepG2 Assay for human RAR-related Orphan Receptor gamma (RORg) (AID 2283011). The procedure, abridged: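 Transient MRTU transfection of HepG2 (TRANS format, exogenous NR-Gal4 chimera). 24 h dosing. Total RNA → oligo(dT) RT → PCR → 6-FAM labelling → HpaI cut → CE. Gain vs DMSO.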

For test [6], the target named is human Vitamin D Receptor (VDR), VDR (gene 7421) (UniProt P11473). Briefly: ATG_VDR_TRANS: Attagene TRANS-FACTORIAL HepG2 Assay for human Vitamin D Receptor (VDR) (AID 2283022). The gist of the method: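 RT-PCR/capillary electrophoresis read-out of reporter mRNA induction in transiently transfected HepG2; 24 h dosing; chimeric NR-Gal4 (TRANS format); gain-of-signal fit against DMSO baseline.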
human Vitamin D Receptor (VDR), VDR (gene 7421), sequence (P11473 whole entry, looked up, the tested form may be a part): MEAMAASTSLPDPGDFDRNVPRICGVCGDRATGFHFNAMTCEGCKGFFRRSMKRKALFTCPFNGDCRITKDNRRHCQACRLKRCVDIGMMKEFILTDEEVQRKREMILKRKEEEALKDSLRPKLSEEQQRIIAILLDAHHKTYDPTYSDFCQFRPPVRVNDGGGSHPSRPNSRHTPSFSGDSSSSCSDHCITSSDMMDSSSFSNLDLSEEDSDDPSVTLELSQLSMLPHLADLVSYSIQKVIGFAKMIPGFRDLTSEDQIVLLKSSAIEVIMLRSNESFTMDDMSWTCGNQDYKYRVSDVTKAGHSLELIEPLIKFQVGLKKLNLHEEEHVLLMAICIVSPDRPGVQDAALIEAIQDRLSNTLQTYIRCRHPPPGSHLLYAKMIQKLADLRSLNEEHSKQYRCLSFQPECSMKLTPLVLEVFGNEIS

Test [7] in a line: ATG_XTT_Cytotoxicity: Cytotoxicity Assessment in the Attagene TRANS-FACTORIAL HepG2 Assay (AID 2283584). The gist of the method:
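XTT readout of cell number in transfected HepG2 cells, 24 h post-dosing; DMSO serves as negative control and baseline, with activity taken as loss of viability signal.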

Test [8] can be described thus: TOX21_p53_BLA_p3_viability: Viability Assessment in the Tox21 HCT-116 p53 Agonism Beta-lactamase Assay, Phase 3 (AID 2283593).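 Note: cells exposed to compound for 16 h before reading.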 The procedure, abridged:
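HCT-116 cells (4000/well) rested 5 h at 37C, then got DMSO compounds by pin tool (217-fold dilution) for 16 h at 37C, 5% CO2. After the bla read, CellTiter-Glo was added and luminescence read at 30 min, room temperature.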

Test [9] concerns the target Bile acid receptor (Homo sapiens) (UniProt Q96RI1). The test is described as follows: ATG_IR1_CIS: Attagene CIS-FACTORIAL HepG2 Assay for human Nuclear Receptor Subfamily 1 Group H Member 4 (NR1H4), IR1 submotif (AID 2282946; active = hit-call score of the fitted dose curve at least 0.9, where 1 is the maximum; inactive = score below 0.9). As to conditions: IR1 reporter transcription, actives raise or lower the signal. The gist of the method: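 Readout: reporter transcript levels by RT-PCR with fluorescent capillary electrophoresis, from HepG2 cells transiently transfected with multiplexed cis-regulated reporters and dosed 24 h. Gain- or loss-of-signal fitted versus DMSO negative control.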

The nature of test [10]: ATG_M_19_TRANS: Attagene TRANS-FACTORIAL HepG2 Assay for M19 Transcription Factor (Internal Marker) (AID 2282974). As to conditions: HepG2 Attagene TRANS-FACTORIAL M19 internal marker reporter. The procedure, abridged:
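Cells: human HepG2, transiently transfected with multiplexed reporter transcription units. Exposure: 24 h. Detection: RT-PCR of reporter mRNA with capillary electrophoresis. Analysis: gain-of-signal vs DMSO.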

Test [11] has as its target human Peroxisome Proliferator-activated Receptor delta (PPARd), PPARD (gene 5467) (UniProt Q03181). Briefly: ATG_PPARd_TRANS: Attagene TRANS-FACTORIAL HepG2 Assay for human Peroxisome Proliferator-activated Receptor delta (PPARd) (AID 2283002). The gist of the method:
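HepG2 cells transiently transfected with multiplexed GAL4-UAS reporter units and exogenous chimeric NR-Gal4 proteins; 24 h compound exposure. Reporter mRNA measured by RT-PCR, 6-FAM labelling, HpaI digestion and capillary electrophoresis; gain of signal versus DMSO.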

The target in test [12] is Nuclear receptor subfamily 1 group I member 2 (Homo sapiens) (UniProt O75469). The test is described as follows: ATG_PXR_TRANS: Attagene TRANS-FACTORIAL HepG2 Assay for human Pregnane X Receptor (PXR) (AID 2283008). The procedure, abridged: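 Multiplexed TRANS reporter panel in HepG2; this component tracks PXR-Gal4-driven reporter mRNA after 24 h dosing, measured by RT-PCR with capillary electrophoresis fluorescence, fitted against DMSO.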
Nuclear receptor subfamily 1 group I member 2 (Homo sapiens), sequence (O75469 whole entry, looked up, the tested form may be a part): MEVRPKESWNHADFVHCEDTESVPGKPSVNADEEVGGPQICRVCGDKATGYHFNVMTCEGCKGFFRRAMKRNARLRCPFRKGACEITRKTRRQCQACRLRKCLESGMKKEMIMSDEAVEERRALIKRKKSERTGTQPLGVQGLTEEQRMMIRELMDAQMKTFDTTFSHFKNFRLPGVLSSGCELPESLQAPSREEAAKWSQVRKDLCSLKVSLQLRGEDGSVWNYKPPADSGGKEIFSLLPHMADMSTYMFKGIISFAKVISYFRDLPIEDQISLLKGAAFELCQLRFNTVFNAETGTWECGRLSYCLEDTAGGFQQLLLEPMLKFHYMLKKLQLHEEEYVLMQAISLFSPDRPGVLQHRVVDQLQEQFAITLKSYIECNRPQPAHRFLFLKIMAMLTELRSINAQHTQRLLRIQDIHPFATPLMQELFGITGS

The target in test [13] is human RAR-related Orphan Receptor beta (RORb), RORB (gene 6096) (UniProt Q92753). Briefly: ATG_RORb_TRANS: Attagene TRANS-FACTORIAL HepG2 Assay for human RAR-related Orphan Receptor beta (RORb) (AID 2283010). The gist of the method:
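HepG2, transient MRTU transfection (GAL4-UAS reporters, exogenous NR-Gal4 chimeras); 24 h compound exposure; total RNA → RT-PCR → 6-FAM primer extension → HpaI digest → CE fluorescence. Positive direction vs DMSO baseline.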

Test [14] deals with Retinoic acid receptor RXR-alpha (Homo sapiens) (UniProt P19793). The test is described as follows: ATG_RXRa_TRANS: Attagene TRANS-FACTORIAL HepG2 Assay for human Retinoid X Receptor alpha (RXRa) (AID 2283012). The procedure, abridged: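 Read-out: fluorescent reporter-transcript fragments quantified by capillary electrophoresis after RT-PCR. Transiently transfected HepG2 cells carrying GAL4-UAS reporters and NR-GAL4 chimeras were exposed to chemical for 24 h; activity scored as increase over DMSO.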
Retinoic acid receptor RXR-alpha (Homo sapiens), sequence (P19793 whole entry, looked up, the tested form may be a part): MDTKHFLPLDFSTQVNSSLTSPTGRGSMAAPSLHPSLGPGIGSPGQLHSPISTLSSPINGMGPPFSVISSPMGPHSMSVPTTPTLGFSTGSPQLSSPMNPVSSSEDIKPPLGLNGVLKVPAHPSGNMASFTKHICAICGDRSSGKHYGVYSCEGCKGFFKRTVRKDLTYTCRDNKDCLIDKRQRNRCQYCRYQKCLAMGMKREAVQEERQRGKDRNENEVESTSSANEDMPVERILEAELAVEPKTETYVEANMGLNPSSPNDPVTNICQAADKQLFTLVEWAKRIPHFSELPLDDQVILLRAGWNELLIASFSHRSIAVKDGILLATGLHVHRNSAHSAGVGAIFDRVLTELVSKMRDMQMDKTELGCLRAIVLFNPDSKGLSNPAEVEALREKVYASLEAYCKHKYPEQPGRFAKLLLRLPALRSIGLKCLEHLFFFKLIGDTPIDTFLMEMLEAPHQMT

Test [15] can be described thus: ATG_PPRE_CIS: Attagene CIS-FACTORIAL HepG2 Assay for human Peroxisome Proliferator-activated Response Element (PPRE) (AID 2282958; active = hit-call score of the fitted dose curve at least 0.9, where 1 is the maximum; inactive = score below 0.9). The following applies: HepG2 PPRE cis-element reporter, Attagene transcription factor profiling; actives raise or lower the signal. The gist of the method: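 Cells are first transfected transiently with the multiplexed reporter library, then dosed for 24 h. Total RNA is reverse-transcribed, amplified, fluorescently end-labeled and HpaI-cut before capillary electrophoresis; activity is fitted bidirectionally against DMSO controls.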

Test [16] addresses Oxysterols receptor LXR-alpha (Homo sapiens) (UniProt Q13133). The test is described as follows: ATG_LXRa_TRANS: Attagene TRANS-FACTORIAL HepG2 Assay for human Liver X Receptor alpha (LXRa) (AID 2282980). As to conditions: HepG2 Attagene TRANS reporter, LXRa transactivation. The gist of the method: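 Read-out: reporter transcript levels by RT-PCR plus capillary electrophoresis, fluorescence intensity. Transiently transfected HepG2, exogenous NR-GAL4 chimera, GAL4-UAS reporters; 24 h compound exposure. Activity = increase over DMSO negative control.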

The target of test [17] is Nuclear receptor subfamily 4 group A member 2 (Homo sapiens) (UniProt P43354). The test is described as follows: ATG_NURR1_TRANS: Attagene TRANS-FACTORIAL HepG2 Assay for human Nuclear Receptor Related Protein 1 (NURR1) (AID 2282985). The following applies: HepG2 Attagene TRANS reporter, mRNA readout. The procedure, abridged:
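Chimeric NR-Gal4 proteins were expressed in human HepG2 cells bearing GAL4-UAS reporter units, and induced reporter mRNA was quantified 24 h post-dosing by RT-PCR and capillary electrophoresis.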

Test [18] concerns the target human Peroxisome Proliferator-activated Receptor alpha (PPARa), PPARA (gene 5465) (UniProt Q07869). Briefly: ATG_PPARa_TRANS: Attagene TRANS-FACTORIAL HepG2 Assay for human Peroxisome Proliferator-activated Receptor alpha (PPARa) (AID 2283001). The procedure, abridged:
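Exposure: 24 h, transiently transfected HepG2 cells. Endpoint: GAL4-UAS reporter mRNA, RT-PCR with capillary electrophoresis fluorescence. Baseline: DMSO; increases fitted.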

The nature of test [19]: CCTE_Harrill_HTTr_Viability_MCF7: CCTE's 6-hour Cell Viability Assessment for the High-Throughput Transcriptomics (HTTr) Platform, in MCF-7 cells cultured in DMEM + 10% fetal bovine serum, Harrill Lab (AID 2284010; active = hit-call score of the fitted dose curve at least 0.9, where 1 is the maximum; inactive = score below 0.9). The procedure, abridged: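 PI exclusion, high-content imaging; 8-pt dilution series, 6 h exposure; bidirectional fit vs DMSO (neg. ctrl/baseline); gain of signal = loss of membrane integrity.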

Test [20] is described as follows: CCTE_Harrill_HTTr_Apoptosis_MCF7: CCTE's 6-hour Apoptosis Assessment for the High-Throughput Transcriptomics (HTTr) Platform, in MCF-7 cells cultured in DMEM + 10% fetal bovine serum, Harrill Lab (AID 2284011; active = hit-call score of the fitted dose curve at least 0.9, where 1 is the maximum; inactive = score below 0.9). The procedure, abridged: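 Read-out: CellEvent Caspase 3/7 Green signal by high content imaging, gain-of-signal indicating apoptosis. MCF-7 cells, DMEM + 10% FBS, eight-point dilution series, 6 h exposure. Curves fitted bidirectionally relative to DMSO negative control.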

Each structure is given as a SMILES string. Results filed as inconclusive are left out. A structure can be active in one record and inactive in another. Calls of active or inactive are those of the source. Rule for the calls, unless noted: active = hit-call score of the fitted dose curve at least 0.9, where 1 is the maximum; inconclusive = response in the unintended direction; inactive = score below 0.9.

Glucocorticoid receptor (Homo sapiens), sequence (P04150 whole entry, looked up, the tested form may be a part): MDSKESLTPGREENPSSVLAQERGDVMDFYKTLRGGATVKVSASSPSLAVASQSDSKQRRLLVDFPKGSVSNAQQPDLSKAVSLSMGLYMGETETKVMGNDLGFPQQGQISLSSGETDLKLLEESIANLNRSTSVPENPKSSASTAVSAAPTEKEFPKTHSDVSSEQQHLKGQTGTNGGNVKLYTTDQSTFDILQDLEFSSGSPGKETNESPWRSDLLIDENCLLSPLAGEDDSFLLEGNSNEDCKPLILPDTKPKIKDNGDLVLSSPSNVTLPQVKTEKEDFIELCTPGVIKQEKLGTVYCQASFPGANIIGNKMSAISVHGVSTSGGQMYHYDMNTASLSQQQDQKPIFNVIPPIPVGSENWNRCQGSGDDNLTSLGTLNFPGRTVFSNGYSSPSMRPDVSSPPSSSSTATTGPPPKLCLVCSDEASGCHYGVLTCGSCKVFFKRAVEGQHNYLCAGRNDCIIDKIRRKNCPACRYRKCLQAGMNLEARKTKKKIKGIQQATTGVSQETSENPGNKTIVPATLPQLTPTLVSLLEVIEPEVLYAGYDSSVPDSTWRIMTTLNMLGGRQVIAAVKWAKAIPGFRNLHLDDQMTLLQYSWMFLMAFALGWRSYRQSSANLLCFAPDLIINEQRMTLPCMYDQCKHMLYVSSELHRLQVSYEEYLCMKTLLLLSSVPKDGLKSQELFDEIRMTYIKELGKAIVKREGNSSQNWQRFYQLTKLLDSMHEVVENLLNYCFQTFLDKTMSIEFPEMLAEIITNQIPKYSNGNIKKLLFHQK
Retinoic acid receptor alpha (Homo sapiens), sequence (P10276 whole entry, looked up): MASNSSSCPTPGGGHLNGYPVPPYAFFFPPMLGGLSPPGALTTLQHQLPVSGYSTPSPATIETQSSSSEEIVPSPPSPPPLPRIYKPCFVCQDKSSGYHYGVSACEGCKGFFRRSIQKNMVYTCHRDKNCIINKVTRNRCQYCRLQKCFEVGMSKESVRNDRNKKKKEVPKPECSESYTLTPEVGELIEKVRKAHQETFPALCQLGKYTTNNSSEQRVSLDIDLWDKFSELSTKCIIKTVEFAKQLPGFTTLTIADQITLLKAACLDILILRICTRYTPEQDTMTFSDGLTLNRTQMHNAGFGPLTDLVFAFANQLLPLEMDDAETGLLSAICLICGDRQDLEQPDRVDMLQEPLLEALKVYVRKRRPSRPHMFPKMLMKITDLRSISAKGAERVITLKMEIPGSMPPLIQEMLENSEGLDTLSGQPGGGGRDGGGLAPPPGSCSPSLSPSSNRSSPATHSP
human RAR-related Orphan Receptor beta (RORb), RORB (gene 6096), sequence (Q92753 whole entry, looked up, the tested form may be a part): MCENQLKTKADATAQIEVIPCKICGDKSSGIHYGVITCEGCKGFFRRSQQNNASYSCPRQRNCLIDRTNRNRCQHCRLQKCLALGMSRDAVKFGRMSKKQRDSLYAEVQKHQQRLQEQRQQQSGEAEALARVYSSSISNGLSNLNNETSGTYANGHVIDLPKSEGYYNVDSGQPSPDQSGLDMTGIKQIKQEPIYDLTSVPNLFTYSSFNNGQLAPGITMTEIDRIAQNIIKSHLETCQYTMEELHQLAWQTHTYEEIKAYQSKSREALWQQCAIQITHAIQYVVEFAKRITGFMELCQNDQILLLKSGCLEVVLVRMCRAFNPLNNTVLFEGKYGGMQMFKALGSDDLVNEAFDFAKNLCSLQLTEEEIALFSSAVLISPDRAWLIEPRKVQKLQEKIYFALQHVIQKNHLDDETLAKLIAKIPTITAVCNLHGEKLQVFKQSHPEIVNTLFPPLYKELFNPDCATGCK
human Peroxisome Proliferator-activated Receptor delta (PPARd), PPARD (gene 5467), sequence (Q03181 whole entry, looked up, the tested form may be a part): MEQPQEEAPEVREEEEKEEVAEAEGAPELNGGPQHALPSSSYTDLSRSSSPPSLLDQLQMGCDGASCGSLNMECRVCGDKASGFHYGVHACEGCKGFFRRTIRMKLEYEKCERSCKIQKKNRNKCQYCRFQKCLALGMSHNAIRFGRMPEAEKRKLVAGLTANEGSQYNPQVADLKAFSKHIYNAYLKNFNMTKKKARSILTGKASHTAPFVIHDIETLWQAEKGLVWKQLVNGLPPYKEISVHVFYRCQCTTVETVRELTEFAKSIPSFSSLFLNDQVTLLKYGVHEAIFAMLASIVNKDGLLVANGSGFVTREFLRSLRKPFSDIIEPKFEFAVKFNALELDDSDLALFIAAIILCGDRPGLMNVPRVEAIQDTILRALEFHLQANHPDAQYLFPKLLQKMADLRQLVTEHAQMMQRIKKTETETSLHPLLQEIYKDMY
Nuclear receptor subfamily 4 group A member 2 (Homo sapiens), sequence (P43354 whole entry, looked up, the tested form may be a part): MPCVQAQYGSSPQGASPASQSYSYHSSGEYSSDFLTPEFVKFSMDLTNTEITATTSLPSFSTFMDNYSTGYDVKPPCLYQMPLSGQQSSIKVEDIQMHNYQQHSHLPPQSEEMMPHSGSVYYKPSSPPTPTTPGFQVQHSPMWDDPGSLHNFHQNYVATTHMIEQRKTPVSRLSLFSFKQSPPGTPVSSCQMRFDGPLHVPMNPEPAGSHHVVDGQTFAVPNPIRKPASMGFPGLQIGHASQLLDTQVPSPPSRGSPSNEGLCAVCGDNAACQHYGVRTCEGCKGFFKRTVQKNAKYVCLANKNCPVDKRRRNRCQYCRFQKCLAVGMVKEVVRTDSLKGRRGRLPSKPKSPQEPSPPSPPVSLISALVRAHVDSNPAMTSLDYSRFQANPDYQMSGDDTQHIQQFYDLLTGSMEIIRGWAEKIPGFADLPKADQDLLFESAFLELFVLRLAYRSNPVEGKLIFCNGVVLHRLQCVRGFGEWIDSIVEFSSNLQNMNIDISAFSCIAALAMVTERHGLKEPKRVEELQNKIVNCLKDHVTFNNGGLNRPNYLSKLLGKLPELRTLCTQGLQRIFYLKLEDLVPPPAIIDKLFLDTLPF
Bile acid receptor (Homo sapiens), sequence (Q96RI1 whole entry, looked up): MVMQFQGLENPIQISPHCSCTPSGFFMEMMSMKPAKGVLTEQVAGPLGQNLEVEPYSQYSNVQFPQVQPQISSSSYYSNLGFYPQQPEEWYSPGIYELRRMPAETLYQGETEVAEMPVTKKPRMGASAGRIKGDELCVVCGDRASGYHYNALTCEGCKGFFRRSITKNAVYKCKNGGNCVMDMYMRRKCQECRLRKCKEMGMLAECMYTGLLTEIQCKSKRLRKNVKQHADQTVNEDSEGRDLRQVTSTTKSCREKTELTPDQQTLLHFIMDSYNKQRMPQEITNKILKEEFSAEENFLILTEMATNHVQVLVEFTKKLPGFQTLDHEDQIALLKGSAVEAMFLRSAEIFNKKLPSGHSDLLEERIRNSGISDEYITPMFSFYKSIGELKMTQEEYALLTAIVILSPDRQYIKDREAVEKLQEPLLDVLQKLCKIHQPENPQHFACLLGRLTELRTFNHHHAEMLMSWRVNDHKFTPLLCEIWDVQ
Nuclear receptor subfamily 1 group I member 3 (Homo sapiens), sequence (Q14994 whole entry, looked up, the tested form may be a part): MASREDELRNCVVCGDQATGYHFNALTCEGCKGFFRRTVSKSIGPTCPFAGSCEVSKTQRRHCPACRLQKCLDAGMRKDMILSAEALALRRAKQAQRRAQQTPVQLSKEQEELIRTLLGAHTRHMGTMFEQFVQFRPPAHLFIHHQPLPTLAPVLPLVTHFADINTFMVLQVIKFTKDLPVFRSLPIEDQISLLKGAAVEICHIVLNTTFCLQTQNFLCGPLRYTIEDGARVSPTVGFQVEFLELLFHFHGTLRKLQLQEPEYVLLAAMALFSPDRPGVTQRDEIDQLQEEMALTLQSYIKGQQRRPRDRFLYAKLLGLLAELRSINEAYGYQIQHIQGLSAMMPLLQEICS

In the case of `N#CCCCl`, the compound was called inactive in [1], in [2], in [3], in [4], in [5] and in test [6]. For the same compound, the result in [7] and in [8] was inactive.
As usually defined, the AC50 is the concentration at which the activity in the assay is half-maximal. `CC1OC(C)OC(C)O1` (stereo not drawn): the compound was classed as inactive in test [9], in test [10], in test [4], in test [11], in test [12] and in [13]. In addition, the outcome in test [14], in [7] and in test [8] was inactive. Also, in [8], the AC50 is 42.6 µM (active).
As to `CC(Cc1ccc(C(C)(C)C)cc1)CN1C[C@@H](C)O[C@@H](C)C1` (stereo partly drawn), the compound was called inactive in [9], in [15], in test [2], in test [10], in [3] and in test [16]. The compound was classed as inactive in [18], in test [13], in test [14], in test [19] and in [20]. The AC50 in test [17] is 33.4 µM (active); in [12], 4.52 µM (active); in test [8], 46.1 µM (active).
With `Cc1ccc(OP(=O)(Oc2ccc(C)cc2)Oc2ccc(C)cc2)cc1` (tested in a mixture with another compound), the compound was called inactive in test [1], in test [10], in test [3], in test [7], in test [19] and in [20].
Regarding `O=C1Nc2ccc(Cl)cc2C(c2ccccc2)=NC1O` (stereo not drawn), the outcome in test [1], in test [15], in [16], in test [18], in [11] and in test [12] was inactive. For the same compound, the call in test [6], in test [8], in test [19] and in [20] was inactive.
On to `CC1(C)[C@H](C(=O)O[C@H](C#N)c2cccc(Oc3ccccc3)c2)[C@@H]1C=C(Br)Br`, for which the outcome in [15], in test [10], in [3], in test [17], in test [4] and in [13] was inactive. The call in test [7], in test [8], in test [19] and in [20] was inactive.
